Test results reported in the supplement of paper PMC11628255, “Interference of metal ions on the bioluminescent signal of firefly, Renilla, and NanoLuc luciferases in high-throughput screening assays” (Frontiers in Chemistry, 2024).
± gives the standard deviation of the averaged measurements.

Test system: NanoLuc luciferase (NLuc)
Experiment: residual bioluminescent signal relative to negative control without GSH; higher = less interference (more residual luciferase signal)
Details: screening conditions buffer
Procedure: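 Selected metal salts at 3-4 concentrations tested on purified FLuc, NLuc or RLuc in screening buffer with 0, 0.2 or 2 mM glutathione added; 10 min enzyme pre-incubation at RT, luminescence 10 min after substrate. Signal normalised to negative control without GSH (% N_VALUE); triplicate wells.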

[1] = metal salt concentration 1 mM, glutathione 0 mM
[2] = metal salt concentration 1 mM, glutathione 0.2 mM
[3] = metal salt concentration 1 mM, glutathione 2 mM

Row | Structure (SMILES) | residual bioluminescent signal (metal salt concentration 0.01 mM, glutathione 0 mM) [%] | residual bioluminescent signal (metal salt concentration 0.01 mM, glutathione 0.2 mM) [%] | residual bioluminescent signal (metal salt concentration 0.01 mM, glutathione 2 mM) [%] | residual bioluminescent signal (metal salt concentration 0.816 mM, glutathione 0 mM) [%] | residual bioluminescent signal (metal salt concentration 0.816 mM, glutathione 0.2 mM) [%] | residual bioluminescent signal (metal salt concentration 0.816 mM, glutathione 2 mM) [%] | residual bioluminescent signal [1] [%] | residual bioluminescent signal [2] [%] | residual bioluminescent signal [3] [%] | residual bioluminescent signal (metal salt concentration 2.5 mM, glutathione 0 mM) [%] | residual bioluminescent signal (metal salt concentration 2.5 mM, glutathione 0.2 mM) [%] | residual bioluminescent signal (metal salt concentration 2.5 mM, glutathione 2 mM) [%] | residual bioluminescent signal (metal salt concentration 0.05 mM, glutathione 0 mM) [%] | residual bioluminescent signal (metal salt concentration 0.05 mM, glutathione 0.2 mM) [%] | residual bioluminescent signal (metal salt concentration 0.05 mM, glutathione 2 mM) [%] | residual bioluminescent signal (metal salt concentration 0.88 mM, glutathione 0 mM) [%] | residual bioluminescent signal (metal salt concentration 0.88 mM, glutathione 0.2 mM) [%] | residual bioluminescent signal (metal salt concentration 0.88 mM, glutathione 2 mM) [%] | residual bioluminescent signal (metal salt concentration 5 mM, glutathione 0 mM) [%] | residual bioluminescent signal (metal salt concentration 5 mM, glutathione 0.2 mM) [%] | residual bioluminescent signal (metal salt concentration 5 mM, glutathione 2 mM) [%]
1 | [Cl][Fe]([Cl])[Cl] [iron(III) chloride] | 95.59 ± 0.8 | 101 ± 6.7 | 82.7 ± 2.5 | 60.2 ± 3.4 | 69.1 ± 0.65 | 28.9 ± 1.5 | 54.3 ± 4.4 | 55.5 ± 7.2 | 44.4 ± 35 | 4.41 ± 1.8 | 7.61 ± 0.73 | 1.69 ± 0.99 | – | – | – | – | – | – | – | – | –
2 | [Cl][Fe][Cl] [iron(II) chloride] | – | – | – | – | – | – | 38.2 ± 3.3 | 47.6 ± 1.5 | 30.5 ± 2.4 | – | – | – | 94.3 ± 1.3 | 100 ± 3.5 | 82.2 ± 1.7 | 47.8 ± 5.5 | 49.4 ± 1.8 | 34.8 ± 2.7 | 1.69 ± 0.79 | 2.48 ± 0.68 | 7.22 ± 0.76
